Among all 320,000 compounds or so, about 22,000 (6.9%) were called active. Roughly 27% stayed inconclusive and do not appear here. The call rests on the fitted dose curve; in most records, active means well fitted inhibition curve with a large enough effect; inconclusive means small, poorly fitted or top-dose-only effect, or another doubt; inactive means no such curve, though single readings can be large or run the other way. What follows is part of a selection rich in actives, with near analogues and random picks from the rest.
assay: Primary qHTS for delayed death inhibitors of the malarial parasite plastid, 96 hour incubation; details: P. falciparum luciferase reporter growth; series mostly up to 28.7 µM; activity change, negative = inhibition: at the top concentration
How it was run: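 96 h incubation, 37 C, 5% CO2, of luciferase-reporter P. falciparum-infected RBCs (2% hematocrit, 0.05% parasitemia final) with test compounds; endpoint luminescence.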
On the % scale 0 is the no-effect control and ±100 the full control effect; potency means the concentration at half of the fitted maximal effect.

Question: Which “activity change, negative = inhibition” value does the source give for `O=C(NCCc1ccc(C(F)(F)F)cc1)c1ccc2c(c1)OCO2` here?
Answer: 17.6% (inactive)

Question: Which “activity change, negative = inhibition” value does the source give for `Cc1ccccc1OCC(=O)NNC(=O)c1cc(S(=O)(=O)N(C)C)ccc1N1CCCC1` here?
Answer: 4.87% (inactive)

Question: For `Cc1cccc(OCCC(=O)OCc2csc(CC(=O)Nc3ccccc3C)n2)c1`, which “activity change, negative = inhibition” value is on record?
Answer: -1.27% (inactive)

Question: Which “activity change, negative = inhibition” value does the source give for `O=C(Cn1nc(C(=O)O)c2ccccc2c1=O)Nc1ccc(F)cc1` here?
Answer: 50.2% (inactive)

Question: For `O=S(=O)(c1ccc(Br)c2ccccc12)N1CCOCC1`, which “activity change, negative = inhibition” value is on record?
Answer: -21.3% (inactive)

Question: With `O=C(CNC(=O)c1ccccc1Br)NCCSc1ccc(Br)cc1` as the compound, how does the “activity change, negative = inhibition” value read?
Answer: 9.38% (inactive)

Question: Which “activity change, negative = inhibition” value does the source give for `O=C(NCCN1CCOCC1)Nc1cccc(Cl)c1` here?
Answer: 105% (inactive)

Question: With `CCOC(=O)c1c(C)[nH]c(C(=O)NCCN2CCOCC2)c1C` as the compound, how does the “activity change, negative = inhibition” value read?
Answer: 7.52% (inactive)

Question: With `O=C(NCc1ccc(Cl)cc1)NCc1ccc(Cl)cc1` as the compound, how does the “activity change, negative = inhibition” value read?
Answer: 0.842% (inactive)

Question: With `N#Cc1c(-c2ccccc2)c(-c2ccccc2)n[nH]c1=O` as the compound, how does the “activity change, negative = inhibition” value read?
Answer: 40.2% (inactive)

Question: Which “activity change, negative = inhibition” value does the source give for `COc1c(O)cc2oc(-c3ccc(O)c(O)c3)cc(=O)c2c1O` here?
Answer: 81.9% (inactive)

Question: Which “activity change, negative = inhibition” value does the source give for `O=C(C1CCN(C2CCN(Cc3ccc4cc(F)ccc4n3)CC2)CC1)N1CCCC1` here?
Answer: 16% (inactive)

Question: Which Potency does the source give for `CCOC(=O)c1nnn2c1nc(N1CCN(c3ccccc3)CC1)c1ccccc12` here?
Answer: 2.62 µM (active)

Question: Which Potency does the source give for `O=C(CSc1c2c(nc3ccc(Cl)cc13)CCCC2)NCc1ccco1` here?
Answer: 9.28 µM (active)

Question: Which “activity change, negative = inhibition” value does the source give for `COc1ccc(-c2cc(C(=O)N3CCN(c4ccc(F)cc4)CC3)no2)cc1` here?
Answer: 116% (inactive)

Question: For `COc1ccc(CNC(=O)C(C)n2nc(C)c3c(C)n(-c4ccccc4)nc3c2=O)c(OC)c1` (configuration not stated), which Potency is on record?
Answer: 10.4 µM (active)

Question: Which Potency does the source give for `O=C(NCc1ccc2c(c1)OCO2)c1ccc2c(c1)C(=O)N(CC1CCCO1)C2=O` (configuration not stated) here?
Answer: inactive

Question: With `COc1ccc(-c2cnc(SCCNC(=O)c3ccc4c(c3)OCO4)[nH]2)cc1` as the compound, how does the “activity change, negative = inhibition” value read?
Answer: -6.78% (inactive)

Question: Which “activity change, negative = inhibition” value does the source give for `CCOc1ccc(C(=O)Nc2c3c(nn2-c2ccccc2)CS(=O)(=O)C3)cc1` here?
Answer: -17.2% (inactive)

Question: Which “activity change, negative = inhibition” value does the source give for `CCOC(=O)CNC(=O)c1nn(-c2cccc(OC)c2)c(=O)c2ccccc12` here?
Answer: 60.4% (inactive)

Question: Which “activity change, negative = inhibition” value does the source give for `Cc1cc(NC(=O)CSc2nc(=O)cc(N)n2-c2ccc(F)cc2)no1` here?
Answer: -15.9% (inactive)

Question: With `O=C(Nc1ccc(O)cc1)c1ccccc1O` as the compound, how does the “activity change, negative = inhibition” value read?
Answer: 28.8% (inactive)

Question: With `COc1cccc(OC)c1C(=O)Nc1c(C(=O)N2CCN(c3ccccn3)CC2)oc2ccccc12` as the compound, how does the “activity change, negative = inhibition” value read?
Answer: -0.184% (inactive)

Question: With `O=C(Nc1ccccc1[N+](=O)[O-])C1C(c2ccccc2)=C1c1ccccc1` as the compound, how does the Potency read?
Answer: 13.1 µM (active)

Question: For `CC(C)(C)c1nc(NCC2CCCO2)c2nnn(Cc3ccccc3)c2n1` (configuration not stated), which “activity change, negative = inhibition” value is on record?
Answer: -41.5% (inactive)

Question: For `COc1ccc(C(=O)Nc2ccc(C3(C#N)CCCC3)cc2)cc1OC`, which “activity change, negative = inhibition” value is on record?
Answer: 45.8% (inactive)

Question: For `O=C(Nc1cccc(Br)c1)c1ccc2snnc2c1`, which “activity change, negative = inhibition” value is on record?
Answer: -23.8% (inactive)

Question: For `CN(C)S(=O)(=O)c1ccc(N2CCCC2)c(C(=O)Nc2cccc(F)c2)c1`, which “activity change, negative = inhibition” value is on record?
Answer: 86.2% (inactive)

Question: For `COC(=O)c1[nH]c2ccc(Br)cc2c1NC(=O)Oc1ccccc1`, which “activity change, negative = inhibition” value is on record?
Answer: 91.2% (inactive)

Question: With `Cc1nc2c(C(=O)NCc3ccc4c(c3)OCO4)c[nH]n2c(=O)c1Cc1ccccc1F` as the compound, how does the “activity change, negative = inhibition” value read?
Answer: 69.3% (inactive)

Question: For `COc1ccc(CCNC(=O)CSc2nnc(-c3cccc(F)c3)o2)cc1OC`, which “activity change, negative = inhibition” value is on record?
Answer: 278% (inactive)

Question: Which “activity change, negative = inhibition” value does the source give for `CNC1(c2nnnn2-c2c(C)cccc2C)CCOC(C)(C)C1` (configuration not stated) here?
Answer: -24.4% (inactive)

Question: Which “activity change, negative = inhibition” value does the source give for `O=C(N[C@@H](Cc1ccccc1)C(=O)OCc1ccccc1)c1nc[nH]c1C(=O)N[C@@H](Cc1ccccc1)C(=O)OCc1ccccc1` here?
Answer: -2.42% (inactive)

Question: For `COc1ccc(OC)c(/C=N/NC(=O)c2ccc[n+](CC(=O)c3ccccc3)c2)c1`, which “activity change, negative = inhibition” value is on record?
Answer: 13.8% (inactive)

Question: With `COc1ccc(-c2[nH]ncc2CN(Cc2nccn2C)C(C)C)cc1F` as the compound, how does the “activity change, negative = inhibition” value read?
Answer: -16.8% (inactive)

Question: Which “activity change, negative = inhibition” value does the source give for `COC(=O)CNS(=O)(=O)c1ccc(OC)cc1` here?
Answer: 3.86% (inactive)

Question: For `N#CCCN1CCN(S(=O)(=O)c2ccc(S(=O)(=O)NC3CCCCC3)cc2)CC1`, which Potency is on record?
Answer: 8.28 µM (active)

Question: For `COc1ccc(CC(=O)OC(C)C(=O)Nc2ccc(S(N)(=O)=O)cc2)cc1` (configuration not stated), which “activity change, negative = inhibition” value is on record?
Answer: 36.6% (inactive)

Question: Which Potency does the source give for `Cc1cc(OC(C)C(=O)Nc2ccc(S(=O)(=O)Nc3onc(C)c3C)cc2)cc(C)c1Cl` (configuration not stated) here?
Answer: 8.28 µM (active)

Question: For `Cc1ccc(S(=O)(=O)c2nc(-c3cccs3)oc2NCc2cccnc2)cc1`, which Potency is on record?
Answer: 11.7 µM (active)

Question: For `CCOC(=O)c1sc(NC(=O)c2ccncc2)nc1C`, which Potency is on record?
Answer: 9.28 µM (active)

Question: For `Cc1nn(CC(=O)N2CCCCC2)c(=O)c2nn(-c3ccccc3)c(C)c12`, which “activity change, negative = inhibition” value is on record?
Answer: -25.7% (inactive)

Question: With `Cc1ccc(-c2ncc(Cl)cc2-c2ccc(S(C)(=O)=O)cc2)cn1` as the compound, how does the Potency read?
Answer: 13.5 µM (active)

Question: With `CCOc1ccc(NS(=O)(=O)c2ccc(Cl)c(C(=O)N(C)Cc3cccnc3)c2)cc1` as the compound, how does the “activity change, negative = inhibition” value read?
Answer: -18.3% (inactive)

Question: With `C=CCn1c(SCC(=O)c2ccc(Br)cc2)nnc1C(C)NC(=O)Cc1ccc(OC)cc1` (configuration not stated) as the compound, how does the “activity change, negative = inhibition” value read?
Answer: -12.8% (inactive)

Question: Which “activity change, negative = inhibition” value does the source give for `COc1ccccc1NC(=O)C1CCN(C(=O)c2ccc(C(C)(C)C)cc2)CC1` here?
Answer: 25.4% (inactive)

Question: Which Potency does the source give for `COc1cccc(C(=O)NNC(=O)c2cccc(F)c2)c1` here?
Answer: 0.37 µM (active)

Question: With `COc1ccccc1NC(=O)COC(=O)COc1ccccc1F` as the compound, how does the “activity change, negative = inhibition” value read?
Answer: 2.96% (inactive)

Question: For `NS(=O)(=O)c1ccc(NC(=S)N2CCCC2)cc1`, which “activity change, negative = inhibition” value is on record?
Answer: 6.43% (inactive)

Question: For `O=C1CCCN1CCCNc1ncnc2c1[nH]c1ccccc12`, which “activity change, negative = inhibition” value is on record?
Answer: 13.3% (inactive)

Question: Which “activity change, negative = inhibition” value does the source give for `O=C(O)c1ccccc1CSc1nc2ccccc2s1` here?
Answer: 58.7% (inactive)

Question: For `CCN(Cc1ccccc1)S(=O)(=O)c1cc2c3c(c1)CCN3C(=O)CC2`, which “activity change, negative = inhibition” value is on record?
Answer: -27.2% (inactive)

Question: With `Cc1ccc(N=Nc2c(C)[nH]n(-c3ccccc3)c2=O)cc1` as the compound, how does the “activity change, negative = inhibition” value read?
Answer: 1.36% (inactive)

Question: For `COc1ccc(CCNC(=O)CCn2c(=O)oc3ccccc32)cc1OC`, which “activity change, negative = inhibition” value is on record?
Answer: -20.2% (inactive)

Question: For `COc1ccc(-n2cnnc2SCC(=O)Nc2cccc(S(N)(=O)=O)c2)cc1`, which “activity change, negative = inhibition” value is on record?
Answer: -2.69% (inactive)

Question: For `Cc1ccc(OCCNC(=O)CN2C(=O)NC3(CCCC3)C2=O)cc1`, which “activity change, negative = inhibition” value is on record?
Answer: 5.65% (inactive)

Question: With `C/C(=N\NC(=S)NCc1ccccc1)C1CCCCC1` as the compound, how does the Potency read?
Answer: 6.57 µM (active)

Question: For `Cn1nc(-c2ccccc2)c(CO)c1Sc1ccccc1`, which “activity change, negative = inhibition” value is on record?
Answer: 1.86% (inactive)

Question: For `Cc1ccc(N2C(=O)C3C4C=CC(CC4)C3C2=O)cc1Cl` (configuration not stated), which Potency is on record?
Answer: 3.7 µM (active)

Question: Which “activity change, negative = inhibition” value does the source give for `Cc1ccc(C23CC4CC(CC(C(=O)NCC(=O)O)(C4)C2)C3)cc1` here?
Answer: -2.65% (inactive)

Question: Which “activity change, negative = inhibition” value does the source give for `CCN(C(=O)COC(=O)c1sccc1C)c1c(N)n(Cc2ccccc2)c(=O)[nH]c1=O` here?
Answer: -27.9% (inactive)

Question: For `O=C(NCCc1ccccc1)Oc1ccc(Cl)cc1`, which “activity change, negative = inhibition” value is on record?
Answer: 83.8% (inactive)

Question: For `Cc1cc(C)cc(N(CC(=O)NCC2CCCO2)S(=O)(=O)c2c(C)noc2C)c1` (configuration not stated), which “activity change, negative = inhibition” value is on record?
Answer: -10.5% (inactive)

Question: For `COc1ccc(NC2CCCN(C(=O)c3ccncc3)C2)cc1` (configuration not stated), which “activity change, negative = inhibition” value is on record?
Answer: 8.58% (inactive)

Question: With `CCN(CC)C(=O)N1CCN(C(=O)c2ccc(C)cn2)CC1` as the compound, how does the Potency read?
Answer: 11.7 µM (active)

Question: Which “activity change, negative = inhibition” value does the source give for `CCc1nc(SCC(=O)NNC(=O)c2ccc(C)cc2)c2ccccc2n1` here?
Answer: 16.4% (inactive)

Question: With `COCc1c(C(=O)N/N=C\c2cccnc2)nnn1-c1nonc1N` as the compound, how does the “activity change, negative = inhibition” value read?
Answer: -18.9% (inactive)

Source: PubChem BioAssay AID504834 (National Center for Advancing Translational Sciences (NCATS), 2011)
